Results published in PubChem BioAssay (NCATS).
Records with an inconclusive call do not appear. Entries that show only a call come without a potency. Calls of active or inactive are those of the source. Calls follow the shape of the dose curve; as a rule, active = well fitted curve in the direction sought with a large enough effect; inconclusive = small, poorly fitted or top-dose-only effect, or another doubt; inactive = no such curve, though single readings can be large; an effect the other way counts as inactive or inconclusive.

Columns and labels:
[1] = qHTS of pediatric cancer cell lines to identify multiple opportunities for drug repurposing: Primary screen for NB-EBc1 cells (AID 1347095)
Summary of the method: (§1)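 Cells seeded at 500-1,000 cells/well in growth media, rested 5 hours at 37 degrees C, 5% CO2, then dosed; MIPE compounds at 11-point (from 0.78 nM) and NPC at 8-point (from 0.59 nM) final concentrations. Viability by CellTiter-Glo luminescence after 48 hours.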

[2] = qHTS of pediatric cancer cell lines to identify multiple opportunities for drug repurposing: Primary screen for U-2 OS cells (AID 1347096); also: nearly all actives have a fitted effect of over 50% in size
Summary of the method: (§2)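 Cells (500-1,000/well) in growth media were settled 5 h at 37 degrees C, then given compounds for 48 h. Viability was read as CellTiter-Glo luminescence. Primary runs used MIPE at 11 points (0.78 nM-46 µM) and NPC at 8 points (0.59 nM-46 µM); follow-ups used 11 points.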

[3] = qHTS of pediatric cancer cell lines to identify multiple opportunities for drug repurposing: Primary screen for Saos-2 cells (AID 1347097); also: nearly all actives have a fitted effect of over 40% in size
Summary of the method: as §1

[4] = qHTS of pediatric cancer cell lines to identify multiple opportunities for drug repurposing: Primary screen for SK-N-SH cells (AID 1347098);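 also: DMSO served as neutral control and bortezomib at 2.3 µM as positive control; nearly all actives have a fitted effect of over 65% in size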
Summary of the method: (§3)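 Cells (500-1,000/well) rested 5 h, then received compounds for 48 h; metabolically active cells were measured by CellTiter-Glo luminescence. Final concentrations spanned up to 46 µM (MIPE, 11-point) or 0.59 nM-46 µM (NPC, 8-point) in primary screens, 11-point in follow-ups.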

[5] = qHTS of pediatric cancer cell lines to identify multiple opportunities for drug repurposing: Primary screen for NB1643 cells (AID 1347099); also: nearly all actives have a fitted effect of over 50% in size
Summary of the method: as §1

[6] = qHTS of pediatric cancer cell lines to identify multiple opportunities for drug repurposing: Primary screen for LAN-5 cells (AID 1347100); also: potency is read from the fitted curve at half-maximal effect
Summary of the method: as §2

[7] = qHTS of pediatric cancer cell lines to identify multiple opportunities for drug repurposing: Primary screen for BT-12 cells (AID 1347101); also: nearly all actives have a fitted effect of over 25% in size
Summary of the method: as §3

[8] = qHTS of pediatric cancer cell lines to identify multiple opportunities for drug repurposing: Primary screen for Rh18 cells (AID 1347102); also: nearly all actives have a fitted effect of over 65% in size
Summary of the method: as §2

[9] = qHTS of pediatric cancer cell lines to identify multiple opportunities for drug repurposing: Primary screen for OHS-50 cells (AID 1347103); also: nearly all actives have a fitted effect of over 40% in size
Summary of the method: as §3

[10] = qHTS of pediatric cancer cell lines to identify multiple opportunities for drug repurposing: Primary screen for RD cells (AID 1347104); also: nearly all actives have a fitted effect of over 55% in size
Summary of the method: as §1

[11] = qHTS of pediatric cancer cell lines to identify multiple opportunities for drug repurposing: Primary screen for MG 63 (6-TG R) cells (AID 1347105); also: nearly all actives have a fitted effect of over 50% in size
Summary of the method: as §1

[12] = qHTS of pediatric cancer cell lines to identify multiple opportunities for drug repurposing: Primary screen for control Hh wild type fibroblast cells (AID 1347106);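 also: series mostly up to about 46 µM; a drop in luminescence marks cytotoxicity and a rise apparent proliferation; nearly all actives have a fitted effect of over 55% in size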
Summary of the method: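 Viability after 48 h compound treatment at 37C, 500-1,000 cells/well, read as ATP luminescence with CellTiter-Glo. Primary screens used 11-point (MIPE, 0.78 nM-46 µM) or 8-point (NPC, 0.59 nM-46 µM) final concentrations; follow-up screens used 11-point dilutions.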

[13] = qHTS of pediatric cancer cell lines to identify multiple opportunities for drug repurposing: Primary screen for Rh30 cells (AID 1347107); also: series mostly up to about 46 µM; nearly all actives have a fitted effect of over 75% in size
Summary of the method: as §2

[14] = qHTS of pediatric cancer cell lines to identify multiple opportunities for drug repurposing: Primary screen for Rh41 cells (AID 1347108);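 also: series mostly up to about 46 µM; luminescence drop marks cytotoxic hits; nearly all actives have a fitted effect of over 70% in size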
Summary of the method: as §1

In the case of `CN(C(=O)C(Cl)Cl)c1ccc(OC(=O)c2ccco2)cc1`, the Potency [1] was “inactive”, the Potency [2] was “inactive” and the Potency [3] was “inactive”. The Potency [4] was “inactive”, the Potency [5] was “inactive” and the Potency [6] was “inactive”. For the same compound, the Potency [7] was “inactive”, the Potency [8] was “inactive” and the Potency [9] was “inactive”. For the same compound, the Potency [10] was “inactive”, the Potency [11] was “inactive” and the Potency [12] was “inactive”. The Potency [13] was “inactive” and the Potency [14] was “inactive”.

With `CCCCC(CC)COC(=O)c1ccccc1C(=O)O` (configuration not stated) the Potency [1] was “inactive”, the Potency [2] was “inactive” and the Potency [3] was “inactive”. For the same compound, the Potency [4] was “inactive”, the Potency [5] was “inactive” and the Potency [6] was “inactive”. For the same compound, the Potency [7] was “inactive”, the Potency [8] was “inactive” and the Potency [9] was “inactive”. For the same compound, the Potency [10] was “inactive”, the Potency [11] was “inactive” and the Potency [12] was “inactive”. The Potency [13] was “inactive” and the Potency [14] was “inactive”.

In the case of `CC(=O)/C=C/C=C1/C2CCC(C2)C1(C)C` (configuration not stated), the Potency [1] was “inactive”, the Potency [2] was “inactive” and the Potency [3] was “inactive”. The Potency [4] was “inactive”, the Potency [5] was “inactive” and the Potency [6] was “inactive”. For the same compound, the Potency [7] was “inactive”, the Potency [8] was “inactive” and the Potency [9] was “inactive”. For the same compound, the Potency [10] was “inactive”, the Potency [11] was “inactive” and the Potency [12] was “inactive”. The Potency [13] was “inactive” and the Potency [14] was “inactive”.

With `CCc1cc(S(=O)(=O)O)c2cc(C(C)C)cccc1-2` the Potency [1] was “inactive”, the Potency [2] was “inactive” and the Potency [3] was “inactive”. The Potency [4] was “inactive”, the Potency [5] was “inactive” and the Potency [6] was “inactive”. The Potency [7] was “inactive”, the Potency [8] was “inactive” and the Potency [9] was “inactive”. For the same compound, the Potency [10] was “inactive”, the Potency [11] was “inactive” and the Potency [12] was “inactive”. For the same compound, the Potency [13] was “inactive” and the Potency [14] was “inactive”.

In the case of `CC(C)(C)c1nnc(NS(=O)(=O)c2ccccc2)s1`, the Potency [1] was “inactive”, the Potency [2] was “inactive” and the Potency [3] was “inactive”. The Potency [4] was “inactive”, the Potency [5] was “inactive” and the Potency [6] was “inactive”. The Potency [7] was “inactive”, the Potency [8] was “inactive” and the Potency [9] was “inactive”. For the same compound, the Potency [10] was “inactive”, the Potency [11] was “inactive” and the Potency [12] was “inactive”. For the same compound, the Potency [13] was “inactive” and the Potency [14] was “inactive”.

In the case of `O=C1CC(c2ccc(Cl)cc2)CC(=O)N1`, the Potency [1] was “inactive”, the Potency [2] was “inactive” and the Potency [3] was “inactive”. For the same compound, the Potency [4] was “inactive”, the Potency [5] was “inactive” and the Potency [6] was “inactive”. The Potency [7] was “inactive”, the Potency [8] was “inactive” and the Potency [9] was “inactive”. For the same compound, the Potency [10] was “inactive”, the Potency [11] was “inactive” and the Potency [12] was “inactive”. The Potency [13] was “inactive” and the Potency [14] was “inactive”.

With `O=C(O)/C=C(\CC(=O)O)C(=O)O` the Potency [1] was “inactive”, the Potency [2] was “inactive” and the Potency [3] was “inactive”. For the same compound, the Potency [4] was “inactive”, the Potency [5] was “inactive” and the Potency [6] was “inactive”. For the same compound, the Potency [7] was “inactive”, the Potency [8] was “inactive” and the Potency [9] was “inactive”. For the same compound, the Potency [10] was “inactive”, the Potency [11] was “inactive” and the Potency [12] was “inactive”. The Potency [13] was “inactive” and the Potency [14] was “inactive”.

For `COc1ccc2c(c1)c(CC(=O)OC/C=C(\C)CC/C=C(\C)CCC=C(C)C)c(C)n2C(=O)c1ccc(Cl)cc1`, the Potency [1] was “inactive”, the Potency [2] was “inactive” and the Potency [3] was “inactive”. The Potency [4] was “inactive”, the Potency [5] was “inactive” and the Potency [6] was “inactive”. The Potency [7] was “inactive”, the Potency [8] was “inactive” and the Potency [9] was “inactive”. The Potency [10] was “inactive”, the Potency [11] was “inactive” and the Potency [12] was “inactive”. For the same compound, the Potency [13] was “inactive” and the Potency [14] was “inactive”.

With `CCCC(CCC)(C(=O)OCC)C(=O)OCC` the Potency [1] was “inactive”, the Potency [2] was “inactive” and the Potency [3] was “inactive”. The Potency [4] was “inactive”, the Potency [5] was “inactive” and the Potency [6] was “inactive”. For the same compound, the Potency [7] was “inactive”, the Potency [8] was “inactive” and the Potency [9] was “inactive”. The Potency [10] was “inactive”, the Potency [11] was “inactive” and the Potency [12] was “inactive”. The Potency [13] was “inactive” and the Potency [14] was “inactive”.

In the case of `Cc1cc(O)c(C)c(C)c1O`, the Potency [1] was “inactive”, the Potency [2] was “inactive” and the Potency [3] was “inactive”. The Potency [4] was “inactive”, the Potency [5] was “inactive” and the Potency [6] was 16.8 µM (active). The Potency [7] was “inactive”, the Potency [8] was “inactive” and the Potency [9] was “inactive”. The Potency [10] was “inactive”, the Potency [11] was “inactive” and the Potency [12] was “inactive”. For the same compound, the Potency [13] was “inactive” and the Potency [14] was “inactive”.

In the case of `C=CC[N+]1([C@H]2C[C@H]3[C@@H]4CC[C@H]5C[C@H](OC(C)=O)[C@@H](N6CCCCC6)C[C@]5(C)[C@H]4CC[C@]3(C)[C@H]2OC(=O)CC)CCCCC1`, the Potency [1] was “inactive”, the Potency [2] was “inactive” and the Potency [3] was “inactive”. For the same compound, the Potency [4] was “inactive”, the Potency [5] was “inactive” and the Potency [6] was “inactive”. The Potency [7] was “inactive”, the Potency [8] was “inactive” and the Potency [9] was “inactive”. For the same compound, the Potency [10] was “inactive”, the Potency [11] was “inactive” and the Potency [12] was “inactive”. For the same compound, the Potency [13] was “inactive” and the Potency [14] was “inactive”.

In the case of `CN(C)CCN1CCN(c2cccc(Cl)c2)C1=O`, the Potency [1] was “inactive”, the Potency [2] was “inactive” and the Potency [3] was “inactive”. The Potency [4] was “inactive”, the Potency [5] was “inactive” and the Potency [6] was “inactive”. For the same compound, the Potency [7] was “inactive”, the Potency [8] was “inactive” and the Potency [9] was “inactive”. For the same compound, the Potency [10] was “inactive”, the Potency [11] was “inactive” and the Potency [12] was “inactive”. The Potency [13] was “inactive” and the Potency [14] was “inactive”.

In the case of `CCOC(=O)OCC/C(SC(=O)OCC)=C(\C)N(C=O)Cc1cnc(C)nc1N`, the Potency [1] was “inactive”, the Potency [2] was “inactive” and the Potency [3] was “inactive”. For the same compound, the Potency [4] was “inactive”, the Potency [5] was “inactive” and the Potency [6] was “inactive”. The Potency [7] was “inactive”, the Potency [8] was “inactive” and the Potency [9] was “inactive”. The Potency [10] was “inactive”, the Potency [11] was “inactive” and the Potency [12] was “inactive”. For the same compound, the Potency [13] was “inactive” and the Potency [14] was “inactive”.

For `Cc1cccc(C)c1NC(=O)c1cc(S(N)(=O)=O)c(Cl)cc1O`, the Potency [1] was “inactive”, the Potency [2] was “inactive” and the Potency [3] was “inactive”. The Potency [4] was “inactive”, the Potency [5] was “inactive” and the Potency [6] was “inactive”. The Potency [7] was “inactive”, the Potency [8] was “inactive” and the Potency [9] was “inactive”. For the same compound, the Potency [10] was “inactive”, the Potency [11] was “inactive” and the Potency [12] was “inactive”. For the same compound, the Potency [13] was “inactive” and the Potency [14] was “inactive”.

For `C[C@H]1C[C@H](O)c2ccsc2S1(=O)=O`, the Potency [1] was “inactive”, the Potency [2] was “inactive” and the Potency [3] was “inactive”. The Potency [4] was “inactive”, the Potency [5] was “inactive” and the Potency [6] was “inactive”. The Potency [7] was “inactive”, the Potency [8] was “inactive” and the Potency [9] was “inactive”. The Potency [10] was “inactive”, the Potency [11] was “inactive” and the Potency [12] was “inactive”. The Potency [13] was “inactive” and the Potency [14] was “inactive”.

With `O=C(O)Cn1c(=O)n(Cc2ccc(Br)cc2F)c(=O)c2ccc(Cl)cc21` the Potency [1] was “inactive”, the Potency [2] was “inactive” and the Potency [3] was “inactive”. For the same compound, the Potency [4] was “inactive”, the Potency [5] was “inactive” and the Potency [6] was “inactive”. For the same compound, the Potency [7] was “inactive”, the Potency [8] was “inactive” and the Potency [9] was “inactive”. The Potency [10] was “inactive”, the Potency [11] was “inactive” and the Potency [12] was “inactive”. The Potency [13] was “inactive” and the Potency [14] was “inactive”.

For `O=C(O)C(=O)Nc1cccc(-c2nn[nH]n2)c1`, the Potency [1] was “inactive”, the Potency [2] was “inactive” and the Potency [3] was “inactive”. The Potency [4] was “inactive”, the Potency [5] was “inactive” and the Potency [6] was “inactive”. The Potency [7] was “inactive”, the Potency [8] was “inactive” and the Potency [9] was “inactive”. For the same compound, the Potency [10] was “inactive”, the Potency [11] was “inactive” and the Potency [12] was “inactive”. The Potency [13] was “inactive” and the Potency [14] was “inactive”.

In the case of `CN1CCCN=C1/C=C/c1cccs1`, the Potency [1] was “inactive”, the Potency [2] was “inactive” and the Potency [3] was “inactive”. For the same compound, the Potency [4] was “inactive”, the Potency [5] was “inactive” and the Potency [6] was “inactive”. For the same compound, the Potency [7] was “inactive”, the Potency [8] was “inactive” and the Potency [9] was “inactive”. For the same compound, the Potency [10] was “inactive”, the Potency [11] was “inactive” and the Potency [12] was “inactive”. The Potency [13] was “inactive” and the Potency [14] was “inactive”.
